Some test systems named below: NCI-H23 lung; NCI-H226 lung; NCI-H322M lung; HOP-62 NSCLC; NCI-H460 lung; NCI-H522 lung; A549/ATCC NSCLC; 786-0 renal; COLO 205 colon; DU-145 prostate; K-562 leukemia; MALME-3M melanoma; MDA-MB-231 breast; RXF 393 renal; SF-268 CNS; SF-539 CNS; UACC-257 melanoma; M14 melanoma; HCT-15 colon; SF-295 CNS.
Holding throughout (assay): NCI-60 one-dose screen, 48 h (100 = growth as untreated, 0 = no growth, -100 = all killed)
What all share (details): 10 µM unless noted

Consider eight molecules from PubChem BioAssay (NCI).

About 83,000 compounds went through this panel and 20% of them were active in at least one assay; those are over-represented in the sample as a whole.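 96-well plates, one dose, 48 hours. Percent growth reported; active if below 10.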 Values without a mark were called inactive. The source made the active and inactive calls.

Regarding `COc1ccc(-c2oc3cc(O)c(OC)c(O)c3c(=O)c2OC)cc1O`, the growth in the experiment on NCI-H23 lung is 16.1%; in the experiment on NCI-H226 lung, 73.5%; in the experiment with NCI-H322M lung, 46.7%; with HOP-62 NSCLC, 43%; with NCI-H460 lung, 1.5% (active); in the experiment with NCI-H522 lung it was -30.3% (active). Also, the growth with A549/ATCC NSCLC is 19.7%; in the experiment with 786-0 renal, 23.2%; in the experiment with COLO 205 colon, 101%; in the experiment with DU-145 prostate it was -18.4% (active); in the experiment with K-562 leukemia, 8.02% (active); in the experiment with MALME-3M melanoma, 38.9%. Also, the growth with MDA-MB-231 breast is 11.1%; with RXF 393 renal it was 7.24% (active); in the experiment with SF-268 CNS it was 13.6%; in the experiment with SF-539 CNS, -16% (active); with UACC-257 melanoma, 53.4%; in the experiment with M14 melanoma it was -24.8% (active). Also, in the experiment with HCT-15 colon, the growth was 17.3%.
In the case of `N#Cc1cnc2cc(OC[C@H](O)CO)c(NC(=O)CC3CSSC3)cc2c1Nc1ccc(OCc2cccc(F)c2)c(Cl)c1`, the growth is -73.4% (active) with NCI-H23 lung; -62.3% (active) in the experiment with NCI-H226 lung; -85.4% (active) with NCI-H322M lung; -60.8% (active) in the experiment with HOP-62 NSCLC; -70.7% (active) with NCI-H460 lung; -68.3% (active) in the experiment on NCI-H522 lung. Also, the growth with A549/ATCC NSCLC is -69.3% (active); in the experiment on 786-0 renal it was -63.2% (active); with COLO 205 colon, -79.4% (active); in the experiment with DU-145 prostate, -93.5% (active); with K-562 leukemia, -100% (active); in the experiment with MALME-3M melanoma it was -67% (active). In addition, the growth in the experiment with MDA-MB-231 breast was -54.9% (active); with RXF 393 renal it was -86.1% (active); in the experiment with SF-268 CNS, -56.3% (active); in the experiment with SF-295 CNS it was -82.1% (active); with SF-539 CNS, -85.8% (active); with M14 melanoma it was -66.8% (active). In addition, the growth in the experiment with HCT-15 colon is 27.3%.
In the case of `O=C(Nc1cccc(C(F)(F)F)c1)Nc1ccc(OCc2nnc(-c3ccc(Cl)cc3)o2)c(F)c1`, the growth in the experiment on NCI-H23 lung is 68%; in the experiment with NCI-H226 lung, 94.9%; with NCI-H322M lung, 86.5%; with HOP-62 NSCLC, 50.8%; in the experiment with NCI-H460 lung, 63.9%; in the experiment with NCI-H522 lung it was 64%. Further, the growth with A549/ATCC NSCLC was 50%; in the experiment with 786-0 renal, 84.2%; in the experiment with COLO 205 colon it was 66.5%; in the experiment on DU-145 prostate, 88.1%; in the experiment on K-562 leukemia it was 61%; with MALME-3M melanoma, 55.7%. Besides, the growth in the experiment on MDA-MB-231 breast was 58.8%; in the experiment with RXF 393 renal it was 58.2%; with SF-268 CNS it was 83.3%; with SF-539 CNS, 82.2%; in the experiment with UACC-257 melanoma, 62.8%; in the experiment on M14 melanoma, 73.5%. In the experiment with HCT-15 colon, the growth is 42.9%.
Regarding `COc1ccc(C2=NN(C(C)=O)C(c3cc(OC)c(OC)c(OC)c3)C2)cc1` (stereo not drawn), the growth is 101% with NCI-H23 lung; 119% in the experiment with NCI-H226 lung; 119% in the experiment with NCI-H322M lung; 105% in the experiment on HOP-62 NSCLC; 108% with NCI-H460 lung; 67.7% in the experiment with NCI-H522 lung. Besides, the growth was 108% with A549/ATCC NSCLC; 108% in the experiment on 786-0 renal; 108% in the experiment on COLO 205 colon; 107% in the experiment on DU-145 prostate; 75.4% in the experiment on K-562 leukemia; 120% with MALME-3M melanoma. Also, the growth was 109% in the experiment with MDA-MB-231 breast; 111% in the experiment with RXF 393 renal; 94.4% in the experiment with SF-268 CNS; 95.4% with SF-295 CNS; 91.5% with SF-539 CNS; 113% in the experiment with UACC-257 melanoma. The growth is 98.3% in the experiment with M14 melanoma and 84.6% in the experiment with HCT-15 colon.
As to `CN(C)c1ccc(/C=C(\C#N)c2nc3ccccc3c(=O)[nH]2)cc1`, the growth was 70.2% in the experiment on NCI-H23 lung; 74.1% in the experiment on NCI-H226 lung; 89.7% with NCI-H322M lung; 105% with HOP-62 NSCLC; 87.3% in the experiment on NCI-H460 lung; 84.2% with NCI-H522 lung. Besides, the growth in the experiment with A549/ATCC NSCLC is 99.5%; in the experiment on 786-0 renal, 91.9%; with COLO 205 colon, 111%; in the experiment on DU-145 prostate, 93%; with K-562 leukemia, 118%; in the experiment on MALME-3M melanoma, 75.8%. In addition, the growth in the experiment on MDA-MB-231 breast is 76%; with RXF 393 renal, 91.1%; with SF-268 CNS it was 69.4%; with SF-295 CNS it was 92.9%; in the experiment with SF-539 CNS it was 93.6%; in the experiment with M14 melanoma, 97.3%. In addition, in the experiment with HCT-15 colon, the growth is 97.2%.
With `Clc1cccc(Cc2cn3cc(-c4ccccc4)nc3s2)c1`, the growth was 62.6% with NCI-H23 lung; 73% in the experiment on NCI-H226 lung; 63.5% in the experiment on NCI-H322M lung; 69.7% with HOP-62 NSCLC; 16.5% in the experiment with NCI-H460 lung; 45.9% in the experiment on NCI-H522 lung. The growth in the experiment with A549/ATCC NSCLC is 37.5%; with 786-0 renal it was 68.9%; in the experiment with COLO 205 colon it was -36.6% (active); in the experiment with DU-145 prostate it was 52.4%; in the experiment on K-562 leukemia, 21.1%; with MALME-3M melanoma, 85.5%. In addition, the growth in the experiment on MDA-MB-231 breast was 52.2%; with RXF 393 renal it was 94%; in the experiment on SF-268 CNS, 64.9%; in the experiment with SF-539 CNS it was 41.6%; in the experiment with UACC-257 melanoma, 37.4%; in the experiment with M14 melanoma it was 6.04% (active). The growth with HCT-15 colon was 40.4%.
Take `CC(C)(C)c1cc(O)c(O)c(C(C)(C)C)c1`: the growth is 48.4% in the experiment with NCI-H23 lung; 75.6% in the experiment on NCI-H226 lung; 63.5% in the experiment with NCI-H322M lung; 64.7% with HOP-62 NSCLC; 14.7% in the experiment on NCI-H460 lung; 0.232% (active) in the experiment on NCI-H522 lung. Also, the growth is 20.9% in the experiment on A549/ATCC NSCLC; 52.2% in the experiment on 786-0 renal; 64.9% in the experiment on COLO 205 colon; 68.7% with DU-145 prostate; 3.38% (active) in the experiment on K-562 leukemia; 67% with MALME-3M melanoma. For the same molecule, the growth was 61.1% with MDA-MB-231 breast; 65% in the experiment on RXF 393 renal; 53.2% in the experiment on SF-268 CNS; 40.6% in the experiment with SF-539 CNS; 80.5% in the experiment with UACC-257 melanoma; 51.9% in the experiment with M14 melanoma. The growth with HCT-15 colon is 26.7%.
For `O=C(NCCCO)c1cc(Cl)ccc1O`, the growth in the experiment with NCI-H23 lung was 8.32% (active); in the experiment on NCI-H226 lung it was 24.3%; in the experiment with NCI-H322M lung, 83.6%; in the experiment with HOP-62 NSCLC, 36.3%; in the experiment with NCI-H460 lung, 9.74% (active); in the experiment on NCI-H522 lung, -1.53% (active). In addition, the growth in the experiment with A549/ATCC NSCLC is 38.5%; with 786-0 renal, 49.5%; in the experiment on COLO 205 colon, 25%; in the experiment on DU-145 prostate it was 36.1%; with K-562 leukemia it was 11.1%; with MALME-3M melanoma it was 0.89% (active). Besides, the growth in the experiment with MDA-MB-231 breast is 28.2%; in the experiment on RXF 393 renal, 40.7%; in the experiment with SF-268 CNS, 28.4%; with SF-539 CNS it was 45%; in the experiment on UACC-257 melanoma, 16.4%; in the experiment on M14 melanoma, 30.3%. In the experiment with HCT-15 colon, the growth was 77.5%.
